Compound activity as filed in PubChem.
N370S GC: qHTS Assay for Inhibitors and Activators of N370S glucocerebrosidase as a Potential Chaperone Treatment of Gaucher Disease; Lysosomal acid glucosylceramidase (Homo sapiens), P04062; N370S GC spleen homogenate, 4MU-glucoside fluorescence; Potency, µM (highest dose often 59.4 µM), for inactives: at the top dose activity change, negative = inhibition, actives largely listed as inhibitors; 330,000 compounds, 0.092% hits; AID 2101, 2009;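 further: potency means the concentration at half of the fitted maximal effect; 0% = full enzyme activity and -100% = no enzyme basal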
GAA glycogen: qHTS Assay for Inhibitors and Activators of Human alpha-Glucosidase Cleavage of Glycogen | Potency, µM (top dose mostly 76.4 µM), without a hit: at the top dose activity change, negative = inhibition, most hits filed as inhibitors | recombinant GAA, glycogen substrate, Amplex Red glucose oxidase fluorescence | 300,000 compounds, 0.38% hits | Lysosomal alpha-glucosidase (Homo sapiens), P10253;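 further: potency means the concentration at half of the fitted maximal effect; 0% = full enzyme reaction and -100% = no-enzyme basal signal; the screen sought inhibitors and activators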
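qHTS, 1536-well; enzyme 4 nM final; cpd up to 77 uM; substrate bovine liver glycogen 30 ug; 50 mM citrate/phosphate pH 5.0, 0.01% Tween-20; 37 C, 40 min; Amplex Red detection 45 min RT; Hill fit → AC50.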
GAA inh: qHTS Assay for Inhibitors of Human alpha-Glucosidase as a Potential Chaperone Treatment of Pompe Disease. Lysosomal alpha-glucosidase (Homo sapiens), P10253. 200,000 compounds, 0.005% hits. Potency, µM (doses to about 76.9 µM), for the others: top-dose activity change, negative = inhibition, hits mostly inhibitors. purified human GAA, 4-MU-alpha-glucoside fluorescence;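 further: potency means the concentration at half of the fitted maximal effect; plate controls were uninhibited enzyme wells for no effect and no-enzyme background for full effect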
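Read-out is 4-methylumbelliferone fluorescence (Ex 365/Em 440 nm) after NaOH/glycine stop at pH 10. Enzyme 4 nM, substrate 400 uM, pH 5.0 citrate buffer, 20 min room temperature; AC50 from Hill-equation concentration-response.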
aGlu spleen mod: qHTS Assay for Inhibitors and Activators of Human alpha-Glucosidase From Spleen Homogenate; Lysosomal alpha-glucosidase (Homo sapiens), P10253; human spleen homogenate, 4-MU-alpha-glucoside fluorescence; Potency, µM (doses to about 79.9 µM), without a hit: top-dose activity change, negative = inhibition, most hits filed as inhibitors; 240,000 compounds, 0.006% hits; AID 2112, 2009;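 further: potency means the concentration at half of the fitted maximal effect; 0% = enzyme with vehicle and -100% = no enzyme basal signal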
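Human spleen homogenate (1 ug) incubated with compounds and 1 mM 4-methylumbelliferyl-alpha-D-glucopyranoside in pH 5.0 citrate/phosphate buffer, 37 C, 40 min. Stopped at pH 10; 4-MU fluorescence (Ex 365/Em 440 nm); AC50 by Hill fit.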
GLA spleen mod: qHTS Assay for Inhibitors and Activators of Human alpha-Galactosidase From Spleen Homogenate; Potency, µM (series often up to 80 µM), for the others: at the highest dose activity change, negative = inhibition, hits mostly inhibitors; 240,000 compounds, 0.008% hits; AID 2107, 2009; human spleen homogenate, 4MU-alpha-Gal fluorescence, 40 min; Alpha-galactosidase A (Homo sapiens), P06280;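 further: potency means the concentration at half of the fitted maximal effect; 0% = enzyme with vehicle and -100% = no enzyme basal signal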
Target sequence (P06280 32-429 limits assumed): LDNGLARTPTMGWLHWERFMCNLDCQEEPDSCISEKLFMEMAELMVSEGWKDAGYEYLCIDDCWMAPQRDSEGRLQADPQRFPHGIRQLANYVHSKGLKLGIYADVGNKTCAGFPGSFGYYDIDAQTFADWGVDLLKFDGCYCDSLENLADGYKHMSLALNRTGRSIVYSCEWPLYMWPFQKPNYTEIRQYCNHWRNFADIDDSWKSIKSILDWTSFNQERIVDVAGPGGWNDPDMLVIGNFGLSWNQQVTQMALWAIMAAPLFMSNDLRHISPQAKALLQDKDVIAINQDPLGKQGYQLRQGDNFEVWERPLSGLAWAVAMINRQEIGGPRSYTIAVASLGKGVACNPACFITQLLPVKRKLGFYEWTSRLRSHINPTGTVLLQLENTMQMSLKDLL
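Spleen homogenate 1 ug + cpd (titration) + 4-MU-alpha-D-galactopyranoside 1 mM; 37C 40 min; 50 mM citrate/phosphate pH 5.0, 0.01% Tween-20; stop pH 10; fluorescence 365/440; AC50 via Hill.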
GLA inh pH 4.5: qHTS Assay for Inhibitors of Human alpha-Galactosidase at pH 4.5; activity change, negative = inhibition, % at 105 µM; purified enzyme, 4-MU-alpha-Gal fluorescence, pH 4.5; 230,000 tested, under 10 active; Alpha-galactosidase A (Homo sapiens), P06280;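 further: 0% = full activity with enzyme and -100% = basal without enzyme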
Active calls of the source: *; ? = inconclusive; · = no result shown; ! = not active in a repeat; [ ] = dose if it differs, or a comment. An excerpt weighted towards active compounds, which were near 0.43% of everything screened. The call rests on the fitted dose curve; in most records, active means well fitted curve in the direction sought with a large enough effect; inconclusive means small, poorly fitted or top-dose-only effect, or another doubt; inactive means no such curve, though single readings can be large; an effect the other way counts as inactive or inconclusive.

SMILES	N370S GC	GAA glycogen	GAA inh	aGlu spleen mod	GLA spleen mod	GLA inh pH 4.5
CC(=O)N1CCN(c2ccc(NCc3ccc(C)s3)cc2)CC1	-12%	16µM*	-2%[15.4 µM]	-7%	-3%	2
COc1ccc(-c2c(C#N)c(SCC(=O)Nc3ccc(Br)cc3)nc(C)c2C(=O)Nc2ccccc2)cc1	·	-6%[76.3 µM]	·	·	·	·
Cc1ccc(N(Cc2cc3ccccc3[nH]c2=O)C(=O)c2cccc(Cl)c2)cc1	·	-2%[76.3 µM]	·	·	·	·
O=C(O)Cc1ccc2ocnc2c1	-2%	22µM*	2%	-6%	4%	-1
CCOc1ccc(N2Nc3n[nH]c(N)c3N2)cc1	-11%	22µM*	-8%	-14%	-2%	-4
N=c1c2c(-c3ccccc3)c(-c3ccccc3)n(Cc3ccccc3)c2ncn1CCO	4µM*	5%	?	-19%	-16%	?
COC(=O)c1c(NC(=O)COC(=O)CCNS(=O)(=O)c2ccc(NC(C)=O)cc2)sc(C)c1C	8.9µM*	·	·	·	·	·
Cc1cc(C)cc(N(CC(=O)Nc2ccc(Br)cc2)S(=O)(=O)c2c(C)[nH]c(=O)[nH]c2=O)c1	1.6µM*	·	·	·	·	·
Cc1cc(S(=O)(=O)Nc2c(C(=O)O)[nH]c3ccccc23)ccc1F	12%	2.2µM*	2%	-7%	-13%	-1
Cc1ccc(OCCn2cc(C(=S)N3CCCC3)c3ccccc32)cc1C	13%	-3%	1%	-19%	-2%	3
COc1ccc(C(CNC(=O)c2ccc(NS(=O)(=O)c3ccc(F)c(C)c3)cc2)N2CCOCC2)cc1 (centres undefined)	14µM*	·	·	·	·	·
CCOC(=O)CCCCC(=O)c1[nH]c(=O)[nH]c1CSc1nc(-c2ccccc2)c(C#N)c(=O)[nH]1	3%	35µM*	?	-22%	0%	-4
CCOc1ccc(N(CC(=O)Nc2ccc(F)cc2F)S(=O)(=O)c2c(C)[nH]c(=O)[nH]c2=O)cc1	·	13%[76.3 µM]	·	·	·	·
COCCn1c(NC(=S)NC(=O)C23CC4CC(CC(C4)C2)C3)cc(=O)[nH]c1=O	0%	-4%	·	6%	2%	-4
COc1ccc(C(=O)C2CCCN(C3Cc4ccccc4C3)C2)cc1OC (centres undefined)	11%	16µM*	?	-1%	14%	2
O=C(/C=C/c1ccc(O)c(O)c1)c1ccc(O)cc1O	?	·	·	-3%	0%	·
CC(C)C[C@H](NC(=O)[C@H](Cc1c[nH]c2ccccc12)NC(=O)[C@H](CCCCN)NC(=O)CNC(=O)[C@H](CC(C)C)NC(=O)[C@H](CO)NC(=O)[C@@H](N)Cc1cnc[nH]1)C(=O)NCC(=O)N[C@@H](Cc1cnc[nH]1)C(=O)N1CCC[C@H]1C(=O)N[C@@H](CC(=O)O)C(=O)N[C@@H](CCCCN)C(=O)N[C@@H](Cc1ccccc1)C(=O)O	14%	·	·	-13%	11%	·
COc1cccc2c(SCC(=O)N/N=C/c3ccccc3)cc(C)nc12	-6%	-10%	-14%	4%	8%	-7
C=CCc1c(C)nc(-c2ccccc2)nc1N/N=C(\C)c1ccccc1	10µM*	?	5%	-1%	5%	-1
Oc1ccccc1OCc1nc2ccccc2s1	-10%	-30%	-9%	0%	0%	-2
Cc1c(N/C=C(\Cl)C(=O)C(F)(F)F)c(=O)n(-c2ccccc2)n1C	-15%	32µM*	-6%	1%	3%	-2
CCc1ccc(NC(=O)C2CCCN(S(=O)(=O)c3cccc4cccnc34)C2)cc1 (centres undefined)	·	3%[76.3 µM]	·	·	·	·
COC(=O)c1[nH]c2ccc(Cl)cc2c1NC(=O)Oc1ccccc1	10%	25µM*	9%	0%	13%	5
C/C(CC(=O)Nc1ccc(Cl)cc1C(F)(F)F)=N\NC(N)=S	-2%	?	·	4%	7%	-3
Nc1ccc(NC(=S)Nc2ccccc2)cc1	0%	0%	-4%	-1%	-3%	-1
SMILES	N370S GC	GAA glycogen	GAA inh	aGlu spleen mod	GLA spleen mod	GLA inh pH 4.5
Cc1c(N=Cc2ccncc2)c(=O)n(-c2ccccc2)n1C	-15%	12µM*	7%	0%	1%	5
COc1ccc(NC(=S)N2CCCC(c3nc4ccc(C)cc4[nH]3)C2)c(OC)c1 (centres undefined)	14%	16µM*	-5%	1%	9%	-16
CC(C)OCCCNc1nc(-c2ccccc2)nc2ccccc12	1.8µM*	-10%[76.3 µM]	·	·	·	·
COCCN(CCOC)c1nc(C)nc2c1nc(-c1ccccc1)n2CCCN1CCCCC1C (centres undefined)	-11%	·	·	7%	-2%	-12
Cn1c(=O)c2[nH]c(Nc3ccccc3)nc2n(C)c1=O	0%	7.1µM*	-5%	2%	-4%	2
Cc1ccc2nc3c(cc(C#N)c(=O)n3-c3nnc(SCc4ccccc4)s3)c(=O)n2c1	·	15%[76.3 µM]	·	·	·	·
O=C(CNC(=S)N(CCCN1CCOCC1)Cc1cccs1)NC1CCCCCCC1	4µM*	7%	-4%	6%	4%	-4
O=C(O)/C=C/c1ccc(O)c(O)c1	-20%	7.9µM*	-9%[15.4 µM]	?	?	1
O=C(NCc1ccc(F)cc1)c1ccc(NC(=O)N2CC3CCCN3c3ccccc32)cc1 (centres undefined)	·	16µM*	·	·	·	·
COC(=O)c1c(C)sc(-c2c(-c3ccc4c(c3)OCCO4)[nH]c3[nH]c(=O)[nH]c(=O)c23)c1O	·	25µM*	·	·	·	·
Cc1cc(-c2ccc(N=Nc3cc(S(=O)(=O)O)c4ccccc4c3N)c(C)c2)ccc1N=Nc1cc(S(=O)(=O)O)c2ccccc2c1N	?	·	·	-12%	-7%	·
COc1ccc(-c2nc3ncccn3c2Nc2ccccc2)cc1	-6%	?	-4%	4%	-2%	-6
O=C1CC(N(O)c2ccccc2)C(=O)N1c1cc(Cl)cc(Cl)c1 (centres undefined)	-5%	22µM*	-9%	1%	1%	0
COc1ccc(NC(=O)c2c(NC(=O)C(F)(F)F)sc3c2CCCCC3)cc1	·	-5%[76.3 µM]	·	·	·	·
COc1ccc(-c2cc(Nc3ccccc3NC(=O)C(F)(F)F)n(CCC#N)n2)cc1	11%	35µM*	-1%	-3%	4%	0
CC(=O)NNC(=O)c1cc2sccc2s1	10%	-15%	?	1%	7%	-14
CCCc1cc(=O)[nH]c(Nc2cccc(Cl)c2Cl)n1	·	-8%[76.3 µM]	·	·	·	·
O=S(=O)(NCc1ccco1)c1ccc(S(=O)(=O)N2CCCC2)cc1	16%	35µM*	?	3%	-18%	-6
CCOC(=O)N1CCN(C(=O)Nc2sc3nc4n(c(=O)c3c2C)CCC(C)CC4)CC1 (centres undefined)	4%	32µM*	-10%	-4%	5%	-9
Oc1ccccc1Nc1nc(NCc2ccccc2)c2ccccc2n1	11µM*	7.1µM*	-13%	-1%	3%	-9
Nc1nc(-c2ccccc2)c(-c2ccccc2)s1	5%	-11%	8%	-10%	5%	-1
COc1ccccc1-c1nnc(SCC(=O)c2ccc(Cl)cc2)n1-c1ccccc1	·	-6%[76.3 µM]	·	·	·	·
Cc1ccccc1N(C(=O)c1ccccn1)C(C(=O)NCc1ccccc1)c1ccncc1 (centres undefined)	-3%	-6%	·	·	·	·
CCn1c2ccccc2c2cc(CN3CCN(Cc4cc(OC)ccc4O)CC3)ccc21	-12%	7.9µM*	-15%	-1%	1%	-9
